{
  "source": "the supplement of paper PMC7556523",
  "data": [
    {"tested_on": "Sporothrix brasiliensis CBS 133006", "assay": "growth inhibition relative to untreated control; higher = more growth inhibition (more antifungal activity), active = 80 or more; extreme values may be limits of the assay", "settings": "1 µM; 48 h", "procedure,_shortened": "(§1)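 Yeast-form cells of the reference isolates (grown 7 days in brain heart infusion broth with 2% glucose at 36°C) were exposed at 1 x 10^5 CFU/ml to library compounds at a final 1 μM for 48 h at 35°C in 5% CO2. Growth was checked by visual inspection under an inverted light microscope and quantified by spectrophotometric readings. The value is percent growth inhibition relative to untreated control. Runs were in quadruplicate.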", "values": [
      {"smiles": "O=C(NC1CC1)c1ccc(N2CCOc3ccc(Cl)cc32)s1", "growth inhibition": "7% (inactive)"},
      {"smiles": "O=C(Nc1nnc(S)s1)c1cc(Br)ccc1Cl", "growth inhibition": "6.75% (inactive)"},
      {"smiles": "Cc1cc(C(=O)Nc2ccc(-c3ccccc3)cc2)no1", "growth inhibition": "1.75% (inactive)"},
      {"smiles": "OCc1ccc(-c2cncc(Nc3cccc(Cl)c3)c2)cc1", "growth inhibition": "25.5% (inactive)"},
      {"smiles": "Nc1ncnc2c1c(Cc1cccc3ccccc13)nn2CC1CCNCC1", "growth inhibition": "0% (inactive)"},
      {"smiles": "CC(C)=CCC/C(C)=C/CNCCNC1C2CC3CC(C2)CC1C3", "note": "(stereo unspecified)", "growth inhibition": "44.2% (inactive)"},
      {"smiles": "O=C(Nc1cccc(-c2ccc(NCCCN3CCCC3)nc2)c1)c1ccccc1", "growth inhibition": "14.8% (inactive)"},
      {"smiles": "Cc1cc(C)nc(-n2nc(C)cc2Nc2ccccc2)n1", "growth inhibition": "17.2% (inactive)"},
      {"smiles": "Cc1nnc(NC(=O)c2cn(-c3ccccc3)nc2-c2ccccc2C)o1", "growth inhibition": "1.5% (inactive)"},
      {"smiles": "O=C([C@@H](c1ccc(Cl)cc1)c1cccnc1)N1CCN(c2ccc(C(F)(F)F)cc2)CC1", "growth inhibition": "25.2% (inactive)"},
      {"smiles": "CN1CCCN(C(c2ccccc2)c2ccc(Cl)cc2)CC1", "note": "(stereo unspecified)", "growth inhibition": "6% (inactive)"},
      {"smiles": "COc1ccc2nccc(NC(=O)C3CCN(CCc4ccc(Cl)cc4)CC3)c2n1", "growth inhibition": "39% (inactive)"},
      {"smiles": "N#Cc1ccc(-c2ccc(OCC(N)=O)cc2)cc1", "growth inhibition": "19.2% (inactive)"},
      {"smiles": "Cc1cc(C)c2cc(C(=O)NC3CCCCCCC3)[nH]c2c1", "growth inhibition": "6% (inactive)"},
      {"smiles": "Cc1cc(OCC(=O)Nc2ccc(C(C)C)cc2)n(C)c(=O)c1C#N", "growth inhibition": "3.5% (inactive)"},
      {"smiles": "C[C@H](c1ccc2c(c1)CCCC2)N(C)c1ncc2c(N)nc(N)nc2n1", "growth inhibition": "10% (inactive)"},
      {"smiles": "Nc1nccc2ccc(Oc3ccncc3)cc12", "growth inhibition": "9.25% (inactive)"},
      {"smiles": "Cc1cccc(Cn2ccc(NC(=O)c3ccc4c(c3)OCO4)n2)c1", "growth inhibition": "7.5% (inactive)"},
      {"smiles": "COc1ccc(-c2onc(C(F)(F)F)c2-c2ccc(Cl)cc2)c(O)c1", "growth inhibition": "11.8% (inactive)"},
      {"smiles": "COC(=O)c1ccc(F)cc1NS(=O)(=O)c1cccc(-c2cnn(Cc3ccccc3)c2)c1", "growth inhibition": "12% (inactive)"},
      {"smiles": "CN1CCN(S(=O)(=O)c2ccc(-c3ccc4c(Nc5ncc(Cl)cn5)ccnc4c3)cc2)CC1", "growth inhibition": "13% (inactive)"},
      {"smiles": "Cc1cccc(-c2nc(Nc3ccncn3)c3sccc3n2)n1", "growth inhibition": "1% (inactive)"},
      {"smiles": "COc1ccc(-c2cnc3ccc(N4CCCC4)nn23)cc1OC", "growth inhibition": "21% (inactive)"},
      {"smiles": "Brc1cncc(-c2cc(NCCCn3ccnc3)nc(-c3ccccc3)n2)c1", "growth inhibition": "22% (inactive)"},
      {"smiles": "CN1CCN(CCCOc2ncc(Nc3ncc(-c4ccc(C(F)(F)F)c(F)c4)nc3C(N)=O)cn2)CC1", "growth inhibition": "12.5% (inactive)"},
      {"smiles": "O=C(CCC1CCCCC1)Nc1cccc(-c2nnc(-c3ccco3)o2)c1", "growth inhibition": "2.5% (inactive)"},
      {"smiles": "CC1CC1C(=O)NC1CCN(CC2(c3ccccc3)CCCCC2)CC1", "note": "(stereo unspecified)", "growth inhibition": "12.8% (inactive)"},
      {"smiles": "CC(=O)N1CCN(c2ccc(Oc3ccc(Cl)cc3O)cc2)CC1", "growth inhibition": "3.5% (inactive)"},
      {"smiles": "Cc1ccc(S(=O)(=O)N2CCN(C(=O)c3cc(-c4ccccc4)n[nH]3)CC2)cc1", "growth inhibition": "1.5% (inactive)"},
      {"smiles": "O=C(Nc1ccc(N2CCNCC2)nc1)c1oc(-c2ccccc2)nc1C(F)(F)F", "growth inhibition": "15.2% (inactive)"},
      {"smiles": "COc1cc(NC(C)CCCN)c2ncccc2c1", "note": "(stereo unspecified)", "growth inhibition": "1% (inactive)"},
      {"smiles": "O=C(Nc1nc(-c2ccccn2)cs1)C1CC1c1ccccc1F", "note": "(stereo unspecified)", "growth inhibition": "9.5% (inactive)"},
      {"smiles": "CC[C@@H](CO)NCCN[C@@H](CC)CO", "growth inhibition": "6.75% (inactive)"},
      {"smiles": "Cc1cc(C)n2nc(C(=O)Nc3cc(C(F)(F)F)ccc3N3CCOCC3)nc2n1", "growth inhibition": "0.25% (inactive)"},
      {"smiles": "COC(=O)c1c(NC(=O)c2cc3ccccc3oc2=O)sc2c1CCN(Cc1ccccc1)C2", "growth inhibition": "8.75% (inactive)"},
      {"smiles": "CC(C)n1nc(-c2cc3c(Cl)cccc3[nH]2)c2c(N)ncnc21", "growth inhibition": "15% (inactive)"},
      {"smiles": "NC(=O)c1cc(-c2ccsc2)ccc1OCCOc1ccccc1", "growth inhibition": "7.25% (inactive)"},
      {"smiles": "COc1cncc(-c2cncc(N3CCN(c4ccncc4)CC3)n2)c1", "growth inhibition": "34.2% (inactive)"}
    ]},
    {"tested_on": "Sporothrix schenckii ATCC 32286", "assay": "growth inhibition relative to untreated control; higher = more growth inhibition (more antifungal activity), active = 80 or more; extreme values may be limits of the assay", "settings": "1 µM; 48 h", "procedure,_shortened": "as §1", "values": [
      {"smiles": "O=C(NC1CC1)c1ccc(N2CCOc3ccc(Cl)cc32)s1", "growth inhibition": "11.8% (inactive)"},
      {"smiles": "O=C(Nc1nnc(S)s1)c1cc(Br)ccc1Cl", "growth inhibition": "4% (inactive)"},
      {"smiles": "Cc1cc(C(=O)Nc2ccc(-c3ccccc3)cc2)no1", "growth inhibition": "17% (inactive)"},
      {"smiles": "OCc1ccc(-c2cncc(Nc3cccc(Cl)c3)c2)cc1", "growth inhibition": "6.75% (inactive)"},
      {"smiles": "Nc1ncnc2c1c(Cc1cccc3ccccc13)nn2CC1CCNCC1", "growth inhibition": "0% (inactive)"},
      {"smiles": "CC(C)=CCC/C(C)=C/CNCCNC1C2CC3CC(C2)CC1C3", "note": "(stereo unspecified)", "growth inhibition": "22.2% (inactive)"},
      {"smiles": "O=C(Nc1cccc(-c2ccc(NCCCN3CCCC3)nc2)c1)c1ccccc1", "growth inhibition": "6% (inactive)"},
      {"smiles": "Cc1cc(C)nc(-n2nc(C)cc2Nc2ccccc2)n1", "growth inhibition": "1% (inactive)"},
      {"smiles": "Cc1nnc(NC(=O)c2cn(-c3ccccc3)nc2-c2ccccc2C)o1", "growth inhibition": "22.8% (inactive)"},
      {"smiles": "O=C([C@@H](c1ccc(Cl)cc1)c1cccnc1)N1CCN(c2ccc(C(F)(F)F)cc2)CC1", "growth inhibition": "2% (inactive)"},
      {"smiles": "CN1CCCN(C(c2ccccc2)c2ccc(Cl)cc2)CC1", "note": "(stereo unspecified)", "growth inhibition": "6.5% (inactive)"},
      {"smiles": "COc1ccc2nccc(NC(=O)C3CCN(CCc4ccc(Cl)cc4)CC3)c2n1", "growth inhibition": "0% (inactive)"},
      {"smiles": "N#Cc1ccc(-c2ccc(OCC(N)=O)cc2)cc1", "growth inhibition": "0% (inactive)"},
      {"smiles": "Cc1cc(C)c2cc(C(=O)NC3CCCCCCC3)[nH]c2c1", "growth inhibition": "6.25% (inactive)"},
      {"smiles": "Cc1cc(OCC(=O)Nc2ccc(C(C)C)cc2)n(C)c(=O)c1C#N", "growth inhibition": "8% (inactive)"},
      {"smiles": "C[C@H](c1ccc2c(c1)CCCC2)N(C)c1ncc2c(N)nc(N)nc2n1", "growth inhibition": "0% (inactive)"},
      {"smiles": "Nc1nccc2ccc(Oc3ccncc3)cc12", "growth inhibition": "14.2% (inactive)"},
      {"smiles": "Cc1cccc(Cn2ccc(NC(=O)c3ccc4c(c3)OCO4)n2)c1", "growth inhibition": "7.25% (inactive)"},
      {"smiles": "COc1ccc(-c2onc(C(F)(F)F)c2-c2ccc(Cl)cc2)c(O)c1", "growth inhibition": "6% (inactive)"},
      {"smiles": "COC(=O)c1ccc(F)cc1NS(=O)(=O)c1cccc(-c2cnn(Cc3ccccc3)c2)c1", "growth inhibition": "20.2% (inactive)"},
      {"smiles": "CN1CCN(S(=O)(=O)c2ccc(-c3ccc4c(Nc5ncc(Cl)cn5)ccnc4c3)cc2)CC1", "growth inhibition": "10.8% (inactive)"},
      {"smiles": "Cc1cccc(-c2nc(Nc3ccncn3)c3sccc3n2)n1", "growth inhibition": "9.75% (inactive)"},
      {"smiles": "COc1ccc(-c2cnc3ccc(N4CCCC4)nn23)cc1OC", "growth inhibition": "0% (inactive)"},
      {"smiles": "Brc1cncc(-c2cc(NCCCn3ccnc3)nc(-c3ccccc3)n2)c1", "growth inhibition": "3.5% (inactive)"},
      {"smiles": "CN1CCN(CCCOc2ncc(Nc3ncc(-c4ccc(C(F)(F)F)c(F)c4)nc3C(N)=O)cn2)CC1", "growth inhibition": "0% (inactive)"},
      {"smiles": "O=C(CCC1CCCCC1)Nc1cccc(-c2nnc(-c3ccco3)o2)c1", "growth inhibition": "2.5% (inactive)"},
      {"smiles": "CC1CC1C(=O)NC1CCN(CC2(c3ccccc3)CCCCC2)CC1", "note": "(stereo unspecified)", "growth inhibition": "20.5% (inactive)"},
      {"smiles": "CC(=O)N1CCN(c2ccc(Oc3ccc(Cl)cc3O)cc2)CC1", "growth inhibition": "0.75% (inactive)"},
      {"smiles": "Cc1ccc(S(=O)(=O)N2CCN(C(=O)c3cc(-c4ccccc4)n[nH]3)CC2)cc1", "growth inhibition": "2% (inactive)"},
      {"smiles": "O=C(Nc1ccc(N2CCNCC2)nc1)c1oc(-c2ccccc2)nc1C(F)(F)F", "growth inhibition": "13.5% (inactive)"},
      {"smiles": "COc1cc(NC(C)CCCN)c2ncccc2c1", "note": "(stereo unspecified)", "growth inhibition": "4.25% (inactive)"},
      {"smiles": "O=C(Nc1nc(-c2ccccn2)cs1)C1CC1c1ccccc1F", "note": "(stereo unspecified)", "growth inhibition": "34.2% (inactive)"},
      {"smiles": "CC[C@@H](CO)NCCN[C@@H](CC)CO", "growth inhibition": "12.2% (inactive)"},
      {"smiles": "Cc1cc(C)n2nc(C(=O)Nc3cc(C(F)(F)F)ccc3N3CCOCC3)nc2n1", "growth inhibition": "12.5% (inactive)"},
      {"smiles": "COC(=O)c1c(NC(=O)c2cc3ccccc3oc2=O)sc2c1CCN(Cc1ccccc1)C2", "growth inhibition": "15% (inactive)"},
      {"smiles": "CC(C)n1nc(-c2cc3c(Cl)cccc3[nH]2)c2c(N)ncnc21", "growth inhibition": "16.8% (inactive)"},
      {"smiles": "NC(=O)c1cc(-c2ccsc2)ccc1OCCOc1ccccc1", "growth inhibition": "12.2% (inactive)"},
      {"smiles": "COc1cncc(-c2cncc(N3CCN(c4ccncc4)CC3)n2)c1", "growth inhibition": "0% (inactive)"}
    ]}
  ]
}
